Only some compounds are listed: those with a hit (about 2.9% of all), similar ones and a draw of the others.
PvdQ acylase: blocks Pseudomonas aeruginosa PvdQ acylase activity; purified PvdQ acylase, fluorescence plate reader; inhibition, % at 10 µM; 340,000 tested, 0.063% active; AID 488965; in the data active means inhibition above about 30%, passing the limit was not always enough; inconclusive means no clear call, values can overlap the other calls;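 further: 0% = vehicle neutral wells and 100% = reference inhibitor wells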
Wnt bcat act: activates Wnt/beta-catenin signaling in a reporter cell assay. activator, plate reader. activation, % at 9.35 µM. 300,000 tested, 1.2% active; in the data active means activation above about 30%, passing the limit was not always enough; inconclusive means no clear call, values can overlap the other calls;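 further: 0% = neutral control wells and 100% = positive control wells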
Glyco luc inh: N-linked glycosylation inhibition; D54 ERlucT glycosylation luciferase reporter, 24 h; percent of 100 nM tunicamycin response; reporter increase, % at 12.5 µM; 360,000 tested, 0.23% active; AID 588692;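 active means mean luciferase reporter signal, scaled so untreated is 0 and the glycosylation-blocking control 100, at or above a set limit in every replicate; inconclusive means mean reaches the limit but not every replicate does; inactive means mean below the limit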;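 further: luciferase carries N-glycosylation sites so blocking glycosylation raises the light; 0% = median of neutral control wells and 100% = median of 100 nM tunicamycin wells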
MITF act: activators of MITF-driven TRPM1 promoter activity in SK-MEL-5 cells; SK-MEL-5 TRPM1-promoter luciferase, 24 h; % of positive control, neutral wells = 0; activation, % at 12.5 µM; 300,000 tested, 0.75% active;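 active means mean activation of at least 80% with every replicate also reaching 80%; inconclusive means mean reaches 80% but some replicate falls short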;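 further: 0% = neutral control wells and 100% = parthenolide positive control wells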
Vif imaging: inhibitors of HIV Vif; HEK293T cells, Vif self-association by quenched fluorescence, imaging, 24 h; inhibition, % at 7.49 µM; 340,000 tested, 0.35% active; AID 602346; in the data active means inhibition above about 50%, passing the limit was not always enough; inconclusive means no clear call, values can overlap the other calls; inactive means below about 31%
esBAF inh: blocks esBAF chromatin remodeling in mouse ES cells | reporter increase, % at 12.5 µM | 350,000 tested, 2% active | AID 602393 | Bmi1-luciferase knock-in reporter, 24 h; 100% = twice the neutral-well signal; in the data active means activation above about 40%; inconclusive means no clear call, values can overlap the other calls;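 further: 0% = median of the plate's neutral control wells and 100% = double that signal; a rise in the Bmi1 reporter signal indicates esBAF inhibition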
Ring1 derepress: de-represses Ring1 in mouse ESCs, confirming esBAF inhibition; AID 743176; fold change at 33 µM; shares compounds with esBAF inh; mouse ESC E14, Ring1 mRNA RT-qPCR fold change; 550 tested, under 10 active;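 active means Ring1 gene expression raised more than 2-fold over untreated cells in both replicates at either tested dose; inconclusive means only one replicate above 2-fold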;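 further: Ring1 transcript normalised to actin housekeeping signal by TaqMan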
esBAF Fgf4 qPCR: esBAF inhibition confirmed by Fgf4 repression | 550 tested, 4% active | shares compounds with esBAF inh | Fgf4 expression fold change at 33 µM | mouse ESC E14, Fgf4 mRNA qPCR fold change; stronger effect = lower value;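 active means Fgf4 expression under 0.8 fold of control in both repeat measurements at one or both tested doses; inconclusive means under 0.8 fold in just a single repeat measurement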;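 further: Fgf4 transcript normalised to actin in duplex TaqMan qPCR; cells exposed to compound for 24 h before lysis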
Bmi1 derepress: de-represses Bmi1 in mouse ESCs, confirming esBAF inhibition | shares compounds with esBAF inh | mouse ESE14 ES cells, Bmi1 mRNA qPCR fold; stronger effect = higher value | fold change at 33 µM | 550 tested, under 10 active;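 active means Bmi1 expression fold change above 6 at either tested concentration, seen in replicate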
A549 cytotox: cytotoxicity in A549 cells | shares compounds with esBAF inh | cell viability change % (negative = cytotoxic), % at 25 µM, hits read low | 550 tested, under 10 active | plate reader; call rule not given here
HepG2 cytotox SP: HepG2 cell cytotoxicity at single point; activity change, negative = inhibition, % at 25 µM; shares compounds with esBAF inh; plate reader; stronger effect = lower value; 550 tested, 4% active; in the data active means activity change below about -50%
HEK293 cytotox SP: HEK293 cell cytotoxicity at single point. shares compounds with esBAF inh. plate reader. activity change, negative = inhibition, % at 25 µM, hits read low. 550 tested, 3% active; in the data active means activity change below about -38%, passing the limit was not always enough
The depositor's hits bear a star; u = inconclusive; x = no result given.

SMILES	PvdQ acylase	Wnt bcat act	Glyco luc inh	MITF act	Vif imaging	esBAF inh	Ring1 derepress	esBAF Fgf4 qPCR	Bmi1 derepress	A549 cytotox	HepG2 cytotox SP	HEK293 cytotox SP
CC(=O)NC[C@H]1[C@H](c2ccc(-c3cccnc3)cc2)[C@H](CO)N1C(=O)C1CCC1	x	x	x	x	x	2.5	x	x	x	x	x	x
O=[N+]([O-])c1ccc(/C=N/NC(=S)Nc2ccccc2F)o1	5.2	x	1.3	-17.6	-10.7	24.1	x	x	x	x	x	x
CCc1nnc(NC(=O)c2ccc3c(=O)n4c(nc3c2)CCC4)s1	x	23.6	-0.5	x	x	58.7*	0.914	0.939	1.41	-5.7	-41.1	-15.8
O=C1c2ccccc2CN1c1ccccc1	3.7	15.6	-0.3	x	-1.0	55.0*	1.26	1	1.56	-13.9	-32.4	-23.4
O=C(C[C@H]1CC[C@H]2[C@@H](COC[C@H](O)CN2Cc2nccs2)O1)NCc1ccc(F)cc1	x	x	x	x	x	6.0	x	x	x	x	x	x
CCn1cnc2cc(NCc3ccccc3Cl)ccc21	-1.9	12.4	-1.3	86.8*	-5.0	76.7*	1.01	0.996	1.26	1.7	2.4	10.9
CCc1ccc(NC(=O)CSCc2nc(N)nc(Nc3ccccc3CC)n2)cc1	1.4	-5.9	9.1	-9.3	-5.4	-1.2	x	x	x	x	x	x
COc1cc(CNc2ccc(N3CCN(C(C)=O)CC3)cc2)ccc1OCc1ccc(F)cc1	23.9	15.9	1.9	-31.2	-24.4	57.9*	2.17*	1.31	2.26	-4.7	-23.5	-29.4
O=C(NNC(=S)Nc1ccc(Br)cc1)c1ccccc1	-9.0	9.1	0.0	22.5	-5.4	34.4	x	x	x	x	x	x
CO[C@H]1CN(C)C(=O)c2cc(NC(=O)Nc3c(C)noc3C)ccc2OC[C@H](C)N(CC2CC2)C[C@@H]1C	x	x	x	x	x	-2.1	x	x	x	x	x	x
Cc1noc(C)c1S(=O)(=O)N(C)C[C@@H]1OCCCC[C@@H](C)Oc2ccc(NS(=O)(=O)c3ccc(F)cc3)cc2C(=O)N([C@H](C)CO)C[C@@H]1C	x	x	x	x	x	-3.2	x	x	x	x	x	x
N#Cc1c(/N=C/c2cccs2)sc2c1CCC2	-8.3	4.1	-0.9	x	6.2	104.9*	1.07	u	1.16	-10.2	-9.3	-4.1
CCC1CCCCN1C(=O)c1cc(-c2ccc(Cl)c(Cl)c2)on1 (stereo not given)	-1.7	x	1.3	42.4	-8.4	24.4	x	x	x	x	x	x
Cc1ccc2c(c1)c1c3n2CCN(C(=O)CN2CCN(C)CC2)C3CCC1 (stereo not given)	-12.3	-6.5	-2.2	49.6	x	5.3	x	x	x	x	x	x
CN(C)C(=O)C[C@@H]1C[C@@H]2c3cc(NC(=O)CC4CC4)ccc3O[C@@H]2[C@H](CO)O1	x	x	x	x	x	-4.9	x	x	x	x	x	x
CCn1cnc2cc(NCc3ccc(OC)cc3)ccc21	16.3	x	1.5	57.5	11.0	56.3*	0.999	u	1.24	-5.4	-32.1	-9.5
Cc1ccc(NCSc2ccc(Cl)cc2)cc1	-10.1	16.2	1.8	50.4	7.7	72.1*	0.958	1.06	1.53	-16.2	42.3	-2.4
COc1cccc(OCc2cc(C(=O)N(C)C3CCCCC3)no2)c1	x	-2.8	1.3	x	8.8	79.9*	1.12	0.943	1.57	-10.6	16.5	-21.6
Cc1ccc(-c2nc3ccccc3[nH]2)cn1	-12.8	0.4	0.5	32.8	0.4	63.1*	0.904	1.36	1.41	-29.7	-38.3	-28.5
COc1ccccc1NS(=O)(=O)c1ccc(C(=O)NCCCN2CCOCC2)cc1	8.7	-1.8	-0.5	6.4	89.2*	-6.8	x	x	x	x	x	x
O=C(Nc1ccccc1Cl)c1cc(C2CCCCN2S(=O)(=O)c2ccccc2)on1 (stereo not given)	x	0.2	0.7	x	11.1	-6.7	x	x	x	x	x	x
CCCNC(=O)C[C@H]1CC[C@@H]2[C@@H](COc3ccc(NC(=O)c4cccc(OC)c4)cc3C(=O)N2C)O1	x	x	x	x	x	0.2	x	x	x	x	x	x
CN(C)c1ccc(N=Cc2nc(-c3ccccc3)oc2OC(=O)c2cccc(Br)c2)cc1	-6.2	x	-4.6	68.1	-14.7	62.8*	1.42	0.997	1.49	-0.3	-33.7	-10.1
COc1cc(C)ccc1OCc1cc(C(=O)N2CCN(C3CCCCC3)CC2)no1	9.9	18.9	-2.5	66.2	1.6	61.2*	1.05	1.02	1.73	4.0	-2.8	-6.4
CO[C@@H]1CN(C)C(=O)c2cc(NS(=O)(=O)c3cn(C)cn3)ccc2OC[C@H](C)N(C)C[C@H]1C	x	x	x	x	x	2.0	x	x	x	x	x	x
SMILES	PvdQ acylase	Wnt bcat act	Glyco luc inh	MITF act	Vif imaging	esBAF inh	Ring1 derepress	esBAF Fgf4 qPCR	Bmi1 derepress	A549 cytotox	HepG2 cytotox SP	HEK293 cytotox SP
Cc1ccc(NC(=O)c2ccc3c(=O)n4c(nc3c2)CCC4)cc1F	5.7	52.5*	0.5	71.0	6.4	66.9*	1.05	u	1.11	-6.4	9.8	-4.6
COc1cccc(OCc2cc(C(=O)N3CCN(C(C)=O)CC3)no2)c1	-2.4	0.4	2.2	64.1	0.9	70.7*	1.11	0.827	1.31	-5.0	-16.9	2.7
O=C(C[C@H]1C=C[C@@H](NS(=O)(=O)c2ccc(F)cc2)[C@@H](CO)O1)NCCc1ccncc1	x	x	x	x	x	1.4	x	x	x	x	x	x
CC(=O)c1ccc(N2Cc3ccccc3/C2=N\C(=O)Nc2ccccc2)cc1	-8.9	x	2.1	60.7	-1.7	x	x	x	x	x	x	x
CC(=O)c1ccc(NC(=O)c2cccs2)cc1	-7.2	15.4	-7.8	58.1	11.2	32.0	x	x	x	x	x	x
Cc1ccc(-c2cc(C(=O)N3CCN(c4ccc(O)cc4)CC3)c3ccccc3n2)cc1	0.7	-2.0	-0.8	39.8	2.0	24.7	x	x	x	x	x	x
C[C@@H]1CN([C@@H](C)CO)C(=O)c2cc(C#CC3(O)CCCC3)cnc2O[C@H]1CN(C)C(=O)Cc1ccncc1	x	x	x	x	x	8.0	x	x	x	x	x	x
CCOc1ccc(N/C=C/C(=O)c2ccc(OC)cc2)cc1	-4.0	6.4	-2.1	44.1	3.2	u	x	x	x	x	x	x
Nc1ccc(C#Cc2ccc3c(=O)c4ccccc4oc3c2)cc1	-1.6	24.7	-6.3	110.8*	3.6	79.3*	0.848	0.562*	3.49	-14.0	-1.4	-10.9
COc1cccc(S(=O)(=O)N[C@H]2CC[C@H](CCNC(=O)Cc3ccncc3)O[C@@H]2CO)c1	x	x	x	x	x	1.2	x	x	x	x	x	x
Cn1cccc1C(=O)NC1CCCCCC1	4.7	17.2	-0.6	95.6*	6.1	64.2*	1.06	0.8	1.47	-14.4	-49.3	-19.5
CN(C)c1ccc(N=Nc2ccccc2C(=O)OCC(=O)Nc2ccccc2C(F)(F)F)cc1	18.4	3.7	-11.0	5.5	27.6	53.5*	1.19	1.01	1.75	-14.5	0.9	-16.9

Source: PubChem BioAssay
